From PubChem BioAssay (NCATS) come the findings set out here.

Results filed as inconclusive are left out. Unmarked numbers belong to inactive results. Calls of active or inactive are those of the source. The call rests on the fitted dose curve; in most records, active means well fitted curve in the direction sought with a large enough effect; inconclusive means small, poorly fitted or top-dose-only effect, or another doubt; inactive means no such curve, though single readings can be large; an effect the other way counts as inactive or inconclusive.

A short description of assay [1]: Primary qHTS for inhibitors of nuclear receptor binding SET domain protein 2 (NSD2) in an isogenic RCH-ACV NSD2 p.E1099K mutant (9B) (AID 1645876). In general terms: qHTS replaces the single test concentration by a dilution series.
The nature of assay [2]: Primary qHTS for inhibitors of nuclear receptor binding SET domain protein 2 (NSD2) in an RCH-ACV wild type WT cells (2C) (AID 1645877).
Further: nearly all actives have a fitted effect of over 70% in size.
On the % scale 0 is the no-effect control and ±100 the full control effect; potency means the concentration at half of the fitted maximal effect.

On to `C=C1[C@@H]2CC[C@@]3(C)[C@H](c4ccoc4)OC(=O)C[C@]13O[C@H]1CC(=O)C(C)(C)[C@H](C(OC(C)=O)C(=O)OC)[C@]12C` (stereo partly specified), for which the Potency result in assay [1] and in assay [2] was “inactive” throughout.
As for `COC(=O)C1(C)CCC(O)C2(C)c3cc(O)c(C(C)C)cc3C(O)C(OC(C)=O)C12` (stereo unspecified), the Potency entry in assay [1] and in assay [2] was “inactive” throughout.
Regarding `CC(=O)OC1CC(O)C(C)(C)C2CC(OC(C)=O)C3(C)C(CCC4(C)C(c5ccoc5)C(=O)C5OC543)C12C` (stereo unspecified), the Potency entry in assay [1] and in assay [2] was “inactive” each time.
For the molecule `C[C@]12CC[C@H]3[C@@H](CC[C@@]45O[C@@H]4C(O)=C(C#N)C[C@]35C)[C@@H]1CC[C@@H]2O`, the figures for the Potency in assay [1] and in assay [2] were 16600 nM (active) and 13200 nM (active), respectively.
For `C[C@H]1O[C@@H](O[C@H]2C[C@@H](O)[C@]3(CO)C4C(CC[C@]3(O)C2)[C@@]2(O)CC[C@H](C3=CC(=O)OC3)[C@@]2(C)C[C@H]4O)[C@@H](O)[C@@H](O)[C@H]1O` (stereo partly specified), the Potency is 153 nM (active) in assay [1] and 383 nM (active) in assay [2].
Regarding `COc1c(C(C)C)cc2c(c1O)[C@@]1(C(=O)O)CCCC(C)(C)C1CC2` (stereo partly specified), the Potency entry in assay [1] and in assay [2] was “inactive” each time.
Take `C=C(CO)C(=O)O[C@H]1C/C(C)=C/CC/C(CO)=C/[C@H]2OC(=O)C(=C)[C@H]12`: the Potency entry in assay [1] is “inactive”.
As to `CCN1C[C@]2(COC(=O)c3ccccc3N3C(=O)C[C@H](C)C3=O)CC[C@H](OC)[C@@]34[C@@H]5C[C@H]6[C@H](OC)[C@@H]5[C@](O)(C[C@@H]6OC)[C@](O)([C@@H](OC)[C@H]23)[C@@H]14`, the Potency entry in assay [1] and in assay [2] was “inactive” in each case.
For the molecule `COC1CC(OC2CCC3(C)C(CCC4C3CCC3(C)C(C5=CC(=O)OC5)C(OC(C)=O)CC43O)C2)OC(C)C1OC1OC(CO)C(O)C(O)C1O` (stereo unspecified), the Potency in assay [1] is 483 nM (active); in assay [2], 1210 nM (active).
For the molecule `O=C(N1CCOCC1)N1CCN(c2ccc(Cl)cc2)CC1`, the Potency entry in assay [1] and in assay [2] was “inactive” throughout.
Consider `CCC(C)(C#N)O[C@@H]1O[C@H](CO)[C@@H](O)[C@H](O)[C@H]1O` (stereo partly specified), for which the Potency result in assay [1] and in assay [2] was “inactive” in each case.
As to `C[C@H]1C(=O)O[C@H]2[C@H](O)[C@]34C5OC(=O)[C@]3(O[C@@H]3OC(=O)[C@H](O)C34[C@H](C(C)(C)C)[C@H]5O)C12O` (stereo partly specified), the Potency entry in assay [1] and in assay [2] was “inactive” each time.
As for `C/C=C(\C)C(=O)O[C@H]1[C@H](OC(C)=O)[C@]2(CO)[C@H](O)[C@H](O)[C@]3(C)C(=CCC4[C@@]5(C)CC[C@H](O[C@@H]6O[C@H](C(=O)O)[C@@H](O)[C@H](O[C@@H]7OC[C@H](O)[C@H](O[C@@H]8OC[C@H](O)[C@H](O)[C@H]8O)[C@H]7O)[C@H]6O[C@@H]6O[C@H](CO)[C@@H](O)[C@H](O)[C@H]6O)C(C)(C)C5CC[C@]43C)[C@@H]2CC1(C)C` (stereo partly specified), the activity change, negative = viability loss in assay [1] was -4.86% [at 9.23 µM]. The activity change, negative = cell killing in assay [2] was 2.35% [at 9.23 µM].
On to `C/C=C(\C)C(=O)OC1CC2C(CC=C3CC(OC4CC(OC)C(OC5CC(OC)C(OC6OC(C)C(OC7OC(CO)C(O)C(O)C7O)C(OC)C6O)C(C)O5)C(C)O4)CCC32C)C2(O)CCC(C(C)=O)C12C` (stereo unspecified), for which the activity change, negative = viability loss in assay [1] was -7.24% [at 9.23 µM]. In addition, the activity change, negative = cell killing in assay [2] was -1.79% [at 9.23 µM].
Turning to `CN1[C@H]2C[C@H](OC(=O)[C@H](CO)c3ccccc3)C[C@@H]1[C@@H](O)C2`, the Potency entry in assay [1] and in assay [2] was “inactive” in each case.
In the case of `CC(=O)OC1CC(O)C2(C)C(CC(OC(C)=O)C3(C)C2CCC2(C)C(c4ccoc4)C(=O)C4OC423)C1(C)C` (stereo unspecified), the Potency result in assay [1] and in assay [2] was “inactive” each time.
As to `CN1C(=O)c2ccccc2NC(=O)[C@]12O[C@@H]2c1ccccc1`, the Potency result in assay [1] and in assay [2] was “inactive” in each case.
Consider `Clc1ccc(N2C[C@H]3CC[C@@H](C2)N3)nn1`, for which the Potency result in assay [1] and in assay [2] was “inactive” in each case.
As for `COC1=CC(=O)O[C@@H](/C=C/c2ccccc2)C1`, the Potency result in assay [1] and in assay [2] was “inactive” in each case.
As for `COC(=O)C1(C)CCC(O)C2(C)c3c(O)cc(C(C)C)cc3C(O)C(OC(C)=O)C12` (stereo unspecified), the Potency result in assay [1] and in assay [2] was “inactive” in each case.
Consider `COC1CC(OC2CCC3(C)C(=CCC4C3CCC3(C)C(C(C)OC5OC(COC6OC(CO)C(O)C(O)C6O)C(O)C(O)C5O)CCC43O)C2)OC(C)C1OC1OC(C)C(O)C(OC)C1O` (stereo unspecified), for which the outcome in assay [1] is “inactive [at 9.23 µM]”. The activity change, negative = cell killing in assay [2] is 0.676% [at 9.23 µM].
Turning to `COC1=CC(=O)O[C@@H](CCc2ccccc2)C1`, the Potency entry in assay [1] and in assay [2] was “inactive” throughout.
Regarding `CC[C@H]1CN2CC[C@H]1C[C@H]2[C@H](O)c1ccnc2ccc(OC)cc12`, the Potency entry in assay [1] is “inactive”.
`CO[C@@H]1[C@H](O)[C@@H](O[C@@H]2C[C@H]3CC[C@@H]4C(CC[C@]5(C)[C@@H](C6=CC(=O)OC6)CC[C@]45O)[C@@]3(C)[C@H](O)C2)O[C@H](C)[C@@H]1O[C@@H]1O[C@H](CO)[C@@H](O)[C@H](O)[C@H]1O` (stereo partly specified): the Potency in assay [1] is 121 nM (active); in assay [2], 304 nM (active).
